Assay [1] can be described thus: yeast TOR pathway RPL19A-GFP modulators, primary screen, cell-based, S. cerevisiae, multiplex flow cytometry (AID 1862; in the data active = percent of DMSO control GFP below about 86%;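 also: lower values mimic rapamycin by blocking the RPL19A rise seen in DMSO cells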). The following applies: S. cerevisiae RPL19A-GFP strain, flow cytometry fluorescence, 3 h; at 10 µM; stronger effect = lower value. A general note: Flow cytometry measures light scatter and fluorescence of single cells or particles in a stream.
Assay [2] in a line: modulators of MEP2-GFP levels in yeast, primary screen, S. cerevisiae, multiplex flow cytometry (AID 1867;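 active = GFP response, as percent of the DMSO control, above the screen-wide mean plus 3 SD, about 139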;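 also: median GFP channel fluorescence of barcode-gated MEP2-GFP cells measured by flow cytometry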). The note with it: S. cerevisiae MEP2-GFP strain, 3 h, at 10 µM, stronger effect = higher value, 100% means same as DMSO wells.
Assay [3] is described as follows: modulators of CIT2-GFP expression in yeast, primary screen, S. cerevisiae, GFP fusion, multiplex flow cytometry (AID 1870;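 active = percent response above a set limit, the screen-wide mean plus 3 SD, cut at about 130% in these data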;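 also: barcoded CIT2-GFP strain pooled with four other GFP strains with rapamycin as positive control; median GFP fluorescence per well over plate mean of DMSO wells so 100% = DMSO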). The note with it: 3 h, at 10 µM, stronger effect = higher value.
Assay [4] can be described thus: modulators of LAP4-GFP expression in yeast, primary screen, S. cerevisiae, multiplex flow cytometry (AID 1873). The note with it: 3 h, at 10 µM, stronger effect = higher value.
Assay [5] is described as follows: modulators of AGP1-GFP expression in yeast TOR pathway, primary screen, cell-based, multiplex flow cytometry, S. cerevisiae (AID 1887;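 active = GFP signal above the screen-wide mean plus 3 SD, that is over about 124.5% of the solvent control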;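 also: AGP1-GFP fusion strain of S. cerevisiae within a five-strain barcoded multiplex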). The note with it: 3 h, at 10 µM, stronger effect = higher value.
Assay [6] is described as follows: inhibitors of CD8+ T cell-vesicle binding, pilot screen, LFA-1/ICAM-1 modulator project, MLPCN validation set, flow cytometry (AID 2523;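 active = response below a set limit, under 55% cells CD8-positive and vesicle-bound, and CD8 cells' 90th-percentile brightness under 279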;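 as to vesicle binding response: mean PE anti-B7-1 fluorescence of CD8+ cells relative to row control; 100% = QL9-loaded vesicles with DMSO vehicle in the same plate row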). The note with it: 2C mouse CD8+ T cells, at 7 µM, stronger effect = lower value; double positive events: measured here: CD8+/vesicle+ event percentage.
For assay [7], the target named is Integrin beta-1 (Homo sapiens) + Integrin alpha-4 (Homo sapiens) (UniProt P13612+P05556). Briefly: inhibition of HUTS-21 binding to VLA-4, pilot screen, VLA-4 allosteric modulator project, U937 cells, HUTS-21 mAb, flow cytometry, validation set (AID 2674;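 active = inhibition above 50%, about 3 SD of the validation set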;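 also: antibody binding induced by the VLA-4 ligand LDV present at three times its Kd; 0% = LDV ligand with antibody and no compound and 100% = antibody without LDV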). The note with it: HUTS-21 LIBS mAb binding, at 6.7 µM, stronger effect = higher value, binding induced by LDV ligand.
Assay [8] is described as follows: superoxide lowering in aged yeast cells, pilot screen, validation compound set (AID 2706;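 active = superoxide response below 65% of plate, a cut near 3 SD across the whole screen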;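 also: yeast exposed to compound for one week at 30 degrees C before staining; 100% = mean of all compound wells on the same plate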). The note with it: S. cerevisiae aging, superoxide DHE fluorescence; at 10 µM; stronger effect = lower value.
Assay [9] deals with Beta-adrenergic receptor kinase 1 (Homo sapiens) (UniProt P25098). Description: GRK2 binders displacing RNA aptamer, biochemical, validation, human GRK2, bead flow cytometry (AID 488806;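 active = aptamer binding inhibition above 30%, about 3 SD of noise from non-fluorescent compounds; inactive = inhibition at or below 30%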). The note with it: bead-bound GRK2, FAM-aptamer displacement, at 10 µM, stronger effect = higher value.
Assay [10] addresses Beta-2 adrenergic receptor (Homo sapiens) (UniProt P07550). Description: beta2AR agonists driving receptor internalization, pilot screen, cell-based, FAP fluorogen, flow cytometry, validation set (AID 504459;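 active = percent response above 42, roughly 3 SD of non-fluorescent test compounds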;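 also: agonist-driven loss of surface beta2AR via internalization measured by FAP dye flow cytometry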). The following applies: Am2.2-beta2AR cells, FAP surface receptor flow cytometry; at 10 µM; stronger effect = higher value.
In assay [11] the target is AP-2 complex subunit beta (Homo sapiens) (UniProt P63010). Description: inhibitors of arrestin peptide binding to AP2, pilot screen, biochemical, validation set, GST-AP2 beads, flow cytometry (AID 504541;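 active = inhibition above 54%, about 3 SD of non-fluorescent compounds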;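 also: AP2 carries R879A mutation and is captured from E. coli lysate; bead-bound FITC arrestin peptide fluorescence measuring arrestin peptide binding to AP2; 0% = DMSO wells and 100% = excess unlabeled arrestin peptide control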). The following applies: FITC arrestin peptide, at 10 µM, stronger effect = higher value, AP2 beta2 appendage fragment, R879A mutant.
Assay [12] can be described thus: yeast V-ATPase proton transport modulators, S. cerevisiae, pHLuorin, HTS validation (AID 504600; in the data active = response above about 15%;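 also: plate controls were DMSO for no effect and reference compound for full effect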). The following applies: S. cerevisiae pHLuorin cytosolic pH, at 10 µM, stronger effect = higher value.
In assay [13] the test system is anti-desmoglein-3 scFv antibody binding to human DSG3. Briefly: inhibitors of anti-DSG3 scFv binding to DSG3, pilot screen, biochemical, validation compound set, bead-based, flow cytometry (AID 588368;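 active = binding below the plate cutoff, the plate median minus 3 SD, with a reading above zero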;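 also: signal is the median channel fluorescence of bead-bound GFP antibody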). The following applies: Protein G beads, DSG3-Fc, scFv-GFP binding, at 10 µM, stronger effect = lower value.
Assay [14] in a line: inhibitors of fungal efflux pumps CDR1, CDR2, MDR1, pilot screen, validation compound set, multiplex, phenotypic (AID 588506;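 active = efflux inhibition above 0.42, the validation set average plus 4 SD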;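 also: Nile Red retained in cells so higher fluorescence means more efflux inhibition; 0 = negative control wells and 1 = enniatin B 25 µM full block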). The note with it: S. cerevisiae pump-expressing triplex, Nile Red efflux flow cytometry; at 10 µM; stronger effect = higher value; the pumps come from Candida albicans.
Assay [15] deals with ATP-binding cassette sub-family B member 6 (Homo sapiens) (UniProt Q9NP58). Description: ABCB6 transporter inhibitors, pilot screen, K562-ABCB6 cells, flow cytometry, validation set (AID 588550;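 active = inhibition above the screen-wide mean plus 3 SD, about 51%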;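 also: 0% = DMSO wells and 100% = benzethonium chloride 70 µM positive control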). The note with it: K562-ABCB6 porphyrin accumulation, 1 h, at 10 µM, stronger effect = higher value.
Assay [16] can be described thus: promoters of myeloid differentiation in arrested cells, primary screen, cell-based, GFP/MAC1 double positive, flow cytometry, validation set (AID 588685;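 active = differentiation response of at least 50%, scaled between solvent and reference control, from cells with both markers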;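 also: compound exposure lasts four days before antibody staining and flow analysis; 0% = DMSO wells and 100% = 5 µM fulvestrant positive control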). The note with it: ER-HoxA9 marrow cells, stronger effect = higher value, normalized: vehicle 0, fulvestrant 100.

The values below come from PubChem BioAssay.

Inconclusive results are not listed. The source made the active and inactive calls.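 The calls were made as follows, unless noted: active = GFP signal, as percent of the solvent control, above the screen mean plus 3 SD, about 149; inconclusive = no reading because the compound's own fluorescence upset strain identification; inactive = the rest.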

Sequence of Beta-adrenergic receptor kinase 1 (Homo sapiens) (P25098 whole entry, looked up): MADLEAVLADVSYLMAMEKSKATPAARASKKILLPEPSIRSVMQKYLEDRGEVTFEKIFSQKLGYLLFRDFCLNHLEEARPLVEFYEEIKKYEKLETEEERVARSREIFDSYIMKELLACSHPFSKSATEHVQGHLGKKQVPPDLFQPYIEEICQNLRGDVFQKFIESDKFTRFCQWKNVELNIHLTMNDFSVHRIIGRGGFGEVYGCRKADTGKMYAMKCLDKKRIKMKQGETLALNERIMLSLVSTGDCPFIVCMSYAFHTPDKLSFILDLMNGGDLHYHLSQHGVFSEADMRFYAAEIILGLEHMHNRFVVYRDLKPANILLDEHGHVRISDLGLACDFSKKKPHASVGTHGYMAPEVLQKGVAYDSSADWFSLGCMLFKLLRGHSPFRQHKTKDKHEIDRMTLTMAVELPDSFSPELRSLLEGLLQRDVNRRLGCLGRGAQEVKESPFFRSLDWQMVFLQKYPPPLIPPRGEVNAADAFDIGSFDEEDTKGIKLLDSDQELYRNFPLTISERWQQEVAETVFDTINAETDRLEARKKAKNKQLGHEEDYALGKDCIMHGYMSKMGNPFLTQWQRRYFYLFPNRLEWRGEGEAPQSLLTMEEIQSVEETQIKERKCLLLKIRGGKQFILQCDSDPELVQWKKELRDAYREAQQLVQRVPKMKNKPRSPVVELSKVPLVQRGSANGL
Sequence of ATP-binding cassette sub-family B member 6 (Homo sapiens) (Q9NP58 whole entry, looked up): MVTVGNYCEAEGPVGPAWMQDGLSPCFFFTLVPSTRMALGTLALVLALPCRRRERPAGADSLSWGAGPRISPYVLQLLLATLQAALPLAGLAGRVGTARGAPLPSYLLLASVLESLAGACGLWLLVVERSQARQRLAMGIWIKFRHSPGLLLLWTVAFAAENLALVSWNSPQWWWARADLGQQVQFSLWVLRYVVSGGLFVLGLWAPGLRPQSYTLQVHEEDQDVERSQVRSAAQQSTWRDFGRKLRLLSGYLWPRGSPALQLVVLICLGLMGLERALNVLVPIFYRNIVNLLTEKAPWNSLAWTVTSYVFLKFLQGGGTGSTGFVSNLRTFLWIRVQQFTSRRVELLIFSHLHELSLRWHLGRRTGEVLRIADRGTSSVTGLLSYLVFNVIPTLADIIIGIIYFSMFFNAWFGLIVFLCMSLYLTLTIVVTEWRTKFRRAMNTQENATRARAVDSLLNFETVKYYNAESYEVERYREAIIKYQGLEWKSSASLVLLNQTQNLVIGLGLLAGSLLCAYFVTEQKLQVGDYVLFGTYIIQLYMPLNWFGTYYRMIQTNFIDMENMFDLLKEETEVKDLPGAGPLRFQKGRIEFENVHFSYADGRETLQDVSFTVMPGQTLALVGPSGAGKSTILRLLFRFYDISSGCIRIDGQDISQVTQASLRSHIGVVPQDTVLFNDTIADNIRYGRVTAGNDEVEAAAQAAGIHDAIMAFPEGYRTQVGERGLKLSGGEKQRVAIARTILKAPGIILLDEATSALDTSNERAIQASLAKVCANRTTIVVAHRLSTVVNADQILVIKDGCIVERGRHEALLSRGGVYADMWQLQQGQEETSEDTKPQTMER
Sequence of AP-2 complex subunit beta (Homo sapiens) (P63010 whole entry, looked up, the tested form may be a part, one chain of several): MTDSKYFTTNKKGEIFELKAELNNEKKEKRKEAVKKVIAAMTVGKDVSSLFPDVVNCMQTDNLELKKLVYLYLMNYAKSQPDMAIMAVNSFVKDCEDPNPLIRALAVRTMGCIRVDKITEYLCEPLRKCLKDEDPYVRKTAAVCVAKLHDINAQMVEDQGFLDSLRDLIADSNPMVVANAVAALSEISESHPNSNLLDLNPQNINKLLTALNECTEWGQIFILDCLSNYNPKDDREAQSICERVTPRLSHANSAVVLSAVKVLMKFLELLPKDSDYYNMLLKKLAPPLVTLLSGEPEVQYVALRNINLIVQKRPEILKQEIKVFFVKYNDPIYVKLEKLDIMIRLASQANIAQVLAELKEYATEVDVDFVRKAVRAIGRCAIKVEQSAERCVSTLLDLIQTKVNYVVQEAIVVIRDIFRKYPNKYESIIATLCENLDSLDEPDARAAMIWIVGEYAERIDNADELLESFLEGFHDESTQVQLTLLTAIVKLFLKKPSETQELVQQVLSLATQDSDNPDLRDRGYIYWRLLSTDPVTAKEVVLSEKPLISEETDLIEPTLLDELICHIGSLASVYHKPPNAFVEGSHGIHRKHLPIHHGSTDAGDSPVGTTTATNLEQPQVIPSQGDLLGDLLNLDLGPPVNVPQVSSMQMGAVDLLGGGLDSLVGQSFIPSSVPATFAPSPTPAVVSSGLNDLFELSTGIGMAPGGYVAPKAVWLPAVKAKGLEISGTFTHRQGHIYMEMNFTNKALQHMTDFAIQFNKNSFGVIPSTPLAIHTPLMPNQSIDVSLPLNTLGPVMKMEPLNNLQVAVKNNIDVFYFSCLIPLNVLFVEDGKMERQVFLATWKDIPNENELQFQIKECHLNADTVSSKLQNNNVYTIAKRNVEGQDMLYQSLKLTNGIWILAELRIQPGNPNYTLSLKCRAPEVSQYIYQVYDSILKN
Sequence of Integrin beta-1 (Homo sapiens) + Integrin alpha-4 (Homo sapiens) (P05556 whole entry, looked up): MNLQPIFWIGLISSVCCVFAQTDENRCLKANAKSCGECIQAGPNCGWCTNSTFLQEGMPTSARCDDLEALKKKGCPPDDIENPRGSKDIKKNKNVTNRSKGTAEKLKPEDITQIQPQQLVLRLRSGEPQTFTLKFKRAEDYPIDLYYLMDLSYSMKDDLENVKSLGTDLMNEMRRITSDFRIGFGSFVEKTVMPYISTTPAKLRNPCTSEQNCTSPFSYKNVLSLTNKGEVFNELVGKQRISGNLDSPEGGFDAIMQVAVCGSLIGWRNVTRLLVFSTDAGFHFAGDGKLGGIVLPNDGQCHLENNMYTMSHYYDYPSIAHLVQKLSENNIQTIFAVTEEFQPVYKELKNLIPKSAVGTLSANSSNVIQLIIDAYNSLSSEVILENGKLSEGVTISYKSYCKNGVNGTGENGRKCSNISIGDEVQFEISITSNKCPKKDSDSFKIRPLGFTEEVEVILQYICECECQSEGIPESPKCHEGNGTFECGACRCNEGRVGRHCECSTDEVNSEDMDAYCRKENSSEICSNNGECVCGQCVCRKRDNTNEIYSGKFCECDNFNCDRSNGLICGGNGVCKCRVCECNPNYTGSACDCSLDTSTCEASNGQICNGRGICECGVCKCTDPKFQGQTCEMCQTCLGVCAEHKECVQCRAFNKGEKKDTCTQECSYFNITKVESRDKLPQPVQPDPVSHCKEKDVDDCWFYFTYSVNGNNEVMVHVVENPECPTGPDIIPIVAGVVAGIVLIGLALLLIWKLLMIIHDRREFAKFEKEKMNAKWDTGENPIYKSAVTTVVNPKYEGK
Sequence of Integrin beta-1 (Homo sapiens) + Integrin alpha-4 (Homo sapiens) (P13612 whole entry, looked up): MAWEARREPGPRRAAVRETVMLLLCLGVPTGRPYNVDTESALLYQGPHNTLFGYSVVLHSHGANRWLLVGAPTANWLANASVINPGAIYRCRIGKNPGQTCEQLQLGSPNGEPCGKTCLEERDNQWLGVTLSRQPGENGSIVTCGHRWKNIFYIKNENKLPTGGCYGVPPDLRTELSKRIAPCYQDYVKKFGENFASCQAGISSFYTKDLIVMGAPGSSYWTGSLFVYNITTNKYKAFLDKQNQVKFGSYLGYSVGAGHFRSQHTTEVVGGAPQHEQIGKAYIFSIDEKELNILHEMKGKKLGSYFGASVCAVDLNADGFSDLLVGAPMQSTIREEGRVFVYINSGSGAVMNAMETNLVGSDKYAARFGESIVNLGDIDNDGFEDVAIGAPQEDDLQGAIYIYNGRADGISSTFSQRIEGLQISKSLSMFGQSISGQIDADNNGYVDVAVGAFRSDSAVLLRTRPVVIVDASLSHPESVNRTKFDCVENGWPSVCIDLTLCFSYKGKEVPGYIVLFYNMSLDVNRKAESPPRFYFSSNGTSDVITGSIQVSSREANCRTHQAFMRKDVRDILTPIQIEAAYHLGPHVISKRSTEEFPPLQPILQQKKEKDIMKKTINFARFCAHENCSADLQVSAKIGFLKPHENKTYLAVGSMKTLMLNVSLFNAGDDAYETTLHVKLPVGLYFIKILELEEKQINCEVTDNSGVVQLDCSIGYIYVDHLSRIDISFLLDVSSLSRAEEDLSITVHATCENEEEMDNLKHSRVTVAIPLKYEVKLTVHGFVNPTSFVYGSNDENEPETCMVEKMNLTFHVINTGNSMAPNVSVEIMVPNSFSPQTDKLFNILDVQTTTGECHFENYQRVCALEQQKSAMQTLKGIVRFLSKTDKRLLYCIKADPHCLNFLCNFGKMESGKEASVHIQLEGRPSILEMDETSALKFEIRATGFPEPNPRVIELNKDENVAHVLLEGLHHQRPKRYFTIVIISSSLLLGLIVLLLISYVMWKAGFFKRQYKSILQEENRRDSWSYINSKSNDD
Sequence of Beta-2 adrenergic receptor (Homo sapiens) (P07550 whole entry, looked up): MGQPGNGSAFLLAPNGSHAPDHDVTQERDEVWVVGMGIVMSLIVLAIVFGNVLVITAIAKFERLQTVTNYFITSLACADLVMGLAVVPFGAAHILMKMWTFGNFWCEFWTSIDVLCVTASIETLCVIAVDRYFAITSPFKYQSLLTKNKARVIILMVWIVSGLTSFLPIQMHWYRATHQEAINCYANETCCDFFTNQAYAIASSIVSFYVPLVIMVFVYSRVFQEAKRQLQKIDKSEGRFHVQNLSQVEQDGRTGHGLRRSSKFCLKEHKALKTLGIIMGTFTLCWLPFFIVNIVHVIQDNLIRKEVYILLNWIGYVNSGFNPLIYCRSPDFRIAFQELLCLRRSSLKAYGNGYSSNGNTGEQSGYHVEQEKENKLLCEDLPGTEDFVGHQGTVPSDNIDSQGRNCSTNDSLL

By inhibition is commonly meant the relative decrease from the control value, in per cent. Turning to `C[C@H](NC(=O)C1(c2ccccc2)CCN(C(=O)[C@H]2CSCN2C(=O)OC(C)(C)C)CC1)C(=O)O`, the percent of DMSO control GFP in assay [1] is 105% (inactive). For the same molecule, the GFP response vs DMSO is 103% (inactive) in assay [2] and 110% (inactive) in [4]. In addition, the percent response of DMSO control in assay [3] was 99.6% (inactive). Besides, the GFP response, % of DMSO in [5] is 117% (inactive). The molecule further came in with a double positive events in [6] of 62%. Also, the vesicle binding response in [6] was 161% (inactive). For the same molecule, the inhibition is 17.6% (inactive) in assay [7], -3.02% (inactive) in assay [11] and 1% (inactive) in assay [15]. In addition, the superoxide response (% of plate) in [8] was 95.1% (inactive). In addition, in assay [9], the aptamer binding inhibition is 6% (inactive). In addition, the response in assay [10] is -18.9% (inactive); in [12], -2.91% (inactive). Also, the binding (% of control) in [13] was 103% (inactive). Besides, the efflux inhibition (fraction of control) in assay [14] is -0.09 (inactive). In [16], the differentiation response is -1.05% (inactive).

In the case of `C#C[C@]1(O)CC[C@H]2[C@@H]3CCc4cc(O)ccc4[C@H]3CC[C@@]21C`, the percent of DMSO control GFP in assay [1] is 94.4% (inactive). Also, the GFP response vs DMSO in assay [2] was 109% (inactive); in assay [4], 84.7% (inactive). Also, the percent response of DMSO control in assay [3] is 110% (inactive). Moreover, in assay [5], the GFP response, % of DMSO was 100% (inactive). Moreover, the double positive events in [6] worked out at 51.2%. Besides, in assay [6], the vesicle binding response was 88.7% (inactive). In addition, the inhibition in assay [7] was 7.43% (inactive); in assay [11], 1.36% (inactive); in [15], 9% (inactive). Also, the superoxide response (% of plate) in assay [8] was 76.7% (inactive). For the same molecule, in assay [9], the aptamer binding inhibition was -5% (inactive). Further, the response was -0.6% (inactive) in assay [10] and 2.14% (inactive) in assay [12]. For the same molecule, the binding (% of control) in assay [13] was 106% (inactive). Further, the efflux inhibition (fraction of control) in [14] is 0.19 (inactive). The differentiation response in assay [16] was -3.28% (inactive).

As for `Cn1cc(CN2CCN(CCO)CC2)c(-c2ccc(Oc3ccccc3)cc2)n1`, the percent of DMSO control GFP in assay [1] was 102% (inactive). Further, the GFP response vs DMSO was 102% (inactive) in [2] and 114% (inactive) in assay [4]. For the same molecule, the percent response of DMSO control in assay [3] is 96.7% (inactive). Besides, in assay [5], the GFP response, % of DMSO is 100% (inactive). Moreover, the double positive events in assay [6] came to 61%. The vesicle binding response in [6] is 244% (inactive). In addition, the inhibition is 13.2% (inactive) in assay [7], -1.86% (inactive) in assay [11] and 6% (inactive) in [15]. In assay [8], the superoxide response (% of plate) is 82.1% (inactive). In addition, the aptamer binding inhibition in assay [9] was 0% (inactive). The response in assay [10] was 11.3% (inactive); in [12], 3.7% (inactive). For the same molecule, the binding (% of control) in assay [13] is 99.7% (inactive). The efflux inhibition (fraction of control) in [14] is -0.28 (inactive). Besides, the differentiation response in assay [16] is 15.2% (inactive).

Turning to `COC(=O)CN1C(=S)N(c2ccc(F)cc2)C(=O)C1CC(=O)Nc1ccccc1` (stereo not drawn), in [1], the percent of DMSO control GFP was 99.7% (inactive). In addition, the GFP response vs DMSO was 101% (inactive) in [2] and 120% (inactive) in [4]. The percent response of DMSO control in [3] was 102% (inactive). In addition, the GFP response, % of DMSO in [5] is 118% (inactive). In addition, in [6], the double positive events worked out at 57.4%. In addition, in assay [6], the vesicle binding response is 189% (inactive). The results for the inhibition in [7], in assay [11] and in assay [15] were 11.7% (inactive), 0.21% (inactive) and -3% (inactive), respectively. The superoxide response (% of plate) in assay [8] was 103% (inactive). In addition, in assay [9], the aptamer binding inhibition was 1% (inactive). Besides, the response in [10] was -25.4% (inactive); in assay [12] it was 0.96% (inactive). The binding (% of control) in assay [13] was 101% (inactive). In assay [14], the efflux inhibition (fraction of control) was 0 (inactive). Further, in assay [16], the differentiation response was -10.9% (inactive).
